# PubChem BioAssay
# Records with an inconclusive call do not appear. Calls of active or inactive are those of the source.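 The calls were made as follows, unless noted: active = normalized viability below 100% at a tested concentration; inactive = the rest.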
# What was measured:
# [1] = growth inhibition of DIPG cells – cell-based, MIPE5.0 library, qHTS (AID 1347068; cut-off not given, nearly all actives have IC50 up to about 30 µM); conditions: SU-DIPG-XXV viability
# [2] = viability loss with induced miR-34 in A549 – imaging, A549 dox-inducible miR-34, nuclei and caspase counts, primary screen (AID 1347080;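 active = compounds whose cell count with miR-34 switched on is under 0.7 times the count with it off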); conditions: A549 miR-34 inducible, Hoechst nuclei count, 48 h
# [3] = MELAS cybrid and Rieske KO viability enhancers – cell-based, MELAS cybrids, Rieske KO mouse fibroblasts, CellTiter-Glo, primary screen (AID 1508586;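 active = mean z-score across replicates of 1.96 or higher in either the MELAS or the Rieske mutant cell line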;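 also: z relative to plate mean and SD of compound and empty wells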); conditions: low glucose
# [4] = viability loss in pontine glioma line – cell-based, SU-DIPG-XIII, MIPE5.0, CellTiter-Glo, qHTS, dose response (AID 1347064; cut-off not given, nearly all actives have AC50 up to about 23 µM;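 as to AC50: cells exposed to compound for 48 hours before the viability read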); conditions: CellTiter-Glo ATP luminescence
# [5] = viability loss in pontine glioma line – cell-based, SU-DIPG-XXV, MIPE5.0, CellTiter-Glo, qHTS, dose response (AID 1347065; cut-off not given, nearly all actives have AC50 up to about 26 µM;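 also: cells exposed to compound for 48 hours before ATP readout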); conditions: CellTiter-Glo ATP luminescence
# [6] = JHH-DIPG-1 glioma cell viability, MIPE5.0 library, CellTiter-Glo luminescence, qHTS (AID 1347067; cut-off not given, nearly all actives have AC50 up to about 26 µM;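 also: cells exposed to compound for 48 hours before readout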); conditions: JHH-DIPG-1 glioma viability, CellTiter-Glo ATP luminescence
# [7] = viability loss in pontine glioma line – cell-based, SU-DIPG-IV, MIPE4.0, CellTiter-Glo, qHTS, dose response (AID 1347063; cut-off not given, nearly all actives have AC50 up to about 30 µM;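 also: compound exposure lasted 48 hours before the viability readout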); conditions: CellTiter-Glo ATP luminescence
# [8] = drug combination growth inhibition, ovarian cancer – cell-based, oncology-focused library, rucaparib conditional, profiling panel (AID 1508598); conditions: patient-derived ovarian cancer cells, CellTiter-Glo viability, 144 h, stronger effect = lower value
# [9] = stronger effect = lower value, cell number ratio, induced over uninduced
# [10] = measured here: relative caspase fold change +Dox/-Dox
# [11] = measured here: total cells with miR-34 induction, stronger effect = lower value
# [12] = measured here: total cells without miR-34 induction
# [13] = MELAS cybrid survival, CellTiter-Glo 48 h, stronger effect = higher value
# [14] = Rieske KO mouse fibroblast survival, CellTiter-Glo 72 h
compound,measurement,setting,value
Cc1sc2c(c1C)C(c1ccc(Cl)cc1)=NC(CC(=O)Nc1ccc(O)cc1)c1nnc(C)n1-2 (centres undefined),outcome,[1],inactive
same,fold change,[2]; [9],0.898 (inactive)
same,fold change,[2]; [10],0.692
same,cell count,[2]; [11],4940
same,cell count,[2]; [12],5500
same,z-score,[3]; [13],-0.542 (inactive)
same,z-score,[3]; [14],-4.37
O=NN(O)N1CCC[C@H]1C(=O)O,fold change,[2]; [9],0.944 (inactive)
same,fold change,[2]; [10],1.07
same,cell count,[2]; [11],5740
same,cell count,[2]; [12],6080
C=C(C)[C@@H]1CCC(C)=C[C@H]1c1c(O)cc(O)cc1CCCCC,fold change,[2]; [9],0.914 (inactive)
same,fold change,[2]; [10],1.35
same,cell count,[2]; [11],5030
same,cell count,[2]; [12],5500
CCCCCC(=O)N[C@H]1CCOC1=O,fold change,[2]; [9],0.883 (inactive)
same,fold change,[2]; [10],0.721
same,cell count,[2]; [11],5400
same,cell count,[2]; [12],6120
CCCCCCC(C)(C)c1cc(O)c2c(c1)OC(C)(C)C1CC=C(CO)C[C@H]21 (some centres undefined),AC50,[4],9.34 µM (active)
same,AC50,[5],7.42 µM (active)
same,AC50,[6],7.42 µM (active)
CCNC(=O)CC1N=C(c2ccc(Cl)cc2)c2cc(OC)ccc2-n2c(C)nnc21 (centres undefined),AC50,[7],16.6 µM (active)
same,outcome,[4],inactive
same,outcome,[5],inactive
same,outcome,[6],inactive
same,outcome,[1],inactive
same,fold change,[2]; [9],0.886 (inactive)
same,fold change,[2]; [10],0.522
same,cell count,[2]; [11],5810
same,cell count,[2]; [12],6550
same,z-score,[3]; [13],0.755 (inactive)
same,z-score,[3]; [14],-2.99
COc1ccc2cc(C(C#N)OC(=O)OCC3OC3c3ccccc3)ccc2c1 (centres undefined),fold change,[2]; [9],0.914 (inactive)
same,fold change,[2]; [10],0.565
same,cell count,[2]; [11],5380
same,cell count,[2]; [12],5890
CCCCC/C=C\C/C=C\C/C=C\C/C=C\CCCC(=O)OCCN,fold change,[2]; [9],0.993 (inactive)
same,fold change,[2]; [10],0.893
same,cell count,[2]; [11],5780
same,cell count,[2]; [12],5820
COc1ccc(S(=O)(=O)N(CCO)c2ccccc2CN(C)C/C=C/c2ccc(Cl)cc2)cc1,fold change,[2]; [9],1.03 (inactive)
same,fold change,[2]; [10],1.21
same,cell count,[2]; [11],5240
same,cell count,[2]; [12],5100
CCCCCc1cc(O)c2c(c1)OC(C)(C)[C@@H]1CCC(C(=O)O)=CC21 (some centres undefined),fold change,[2]; stronger effect = lower value,0.953 (inactive)
same,fold change,[2]; [10],1.25
same,cell count,[2]; [11],5920
same,cell count,[2]; [12],6210
CCCN(CCCN)N(O)N=O,fold change,[2]; [9],1.05 (inactive)
same,fold change,[2]; [10],0.825
same,cell count,[2]; [11],5850
same,cell count,[2]; [12],5540
O=S(=O)(CC1CS1)c1ccc(Oc2ccccc2)cc1 (centres undefined),AC50,[7],20.9 µM (active)
same,AC50,[6],23.5 µM (active)
same,outcome,[1],inactive
same,fold change,[2]; [9],0.961 (inactive)
same,fold change,[2]; [10],0.577
same,cell count,[2]; [11],8270
same,cell count,[2]; [12],8600
same,z-score,[3]; [13],-0.354 (inactive)
same,z-score,[3]; [14],-1.56
same,viability,"[8]; at 0.000305 µM, OCI-C5x cells, with rucaparib 10 µM, 100% = cells with rucaparib alone",114% (inactive)
same,viability,"[8]; at 0.000305 µM, OCI-C5x cells, without rucaparib",110% (inactive)
same,viability,"[8]; at 0.000305 µM, OCI-P5x cells, with rucaparib 20 µM, 100% = cells with rucaparib alone",95.3% (active)
same,viability,"[8]; at 0.000305 µM, OCI-P5x cells, without rucaparib",95.4% (active)
same,viability,"[8]; at 0.00122 µM, OCI-C5x cells, with rucaparib 10 µM, 100% = cells with rucaparib alone",112% (inactive)
same,viability,"[8]; at 0.00122 µM, OCI-C5x cells, without rucaparib",111% (inactive)
same,viability,"[8]; at 0.00122 µM, OCI-P5x cells, with rucaparib 20 µM, 100% = cells with rucaparib alone",98.5% (active)
same,viability,"[8]; at 0.00122 µM, OCI-P5x cells, without rucaparib",92.4% (active)
same,viability,"[8]; at 0.00488 µM, OCI-C5x cells, with rucaparib 10 µM, 100% = cells with rucaparib alone",121% (inactive)
same,viability,"[8]; at 0.00488 µM, OCI-C5x cells, without rucaparib",102% (inactive)
same,viability,"[8]; at 0.00488 µM, OCI-P5x cells, with rucaparib 20 µM, 100% = cells with rucaparib alone",89.9% (active)
same,viability,"[8]; at 0.00488 µM, OCI-P5x cells, without rucaparib",97.6% (active)
same,viability,"[8]; at 0.0195 µM, OCI-C5x cells, with rucaparib 10 µM, 100% = cells with rucaparib alone",122% (inactive)
same,viability,"[8]; at 0.0195 µM, OCI-C5x cells, without rucaparib",112% (inactive)
same,viability,"[8]; at 0.0195 µM, OCI-P5x cells, with rucaparib 20 µM, 100% = cells with rucaparib alone",91% (active)
same,viability,"[8]; at 0.0195 µM, OCI-P5x cells, without rucaparib",94.3% (active)
same,viability,"[8]; at 0.0781 µM, OCI-C5x cells, with rucaparib 10 µM, 100% = cells with rucaparib alone",121% (inactive)
same,viability,"[8]; at 0.0781 µM, OCI-C5x cells, without rucaparib",102% (inactive)
same,viability,"[8]; at 0.0781 µM, OCI-P5x cells, with rucaparib 20 µM, 100% = cells with rucaparib alone",85.3% (active)
same,viability,"[8]; at 0.0781 µM, OCI-P5x cells, without rucaparib",91.2% (active)
same,viability,"[8]; at 0.313 µM, OCI-C5x cells, with rucaparib 10 µM, 100% = cells with rucaparib alone",120% (inactive)
same,viability,"[8]; at 0.313 µM, OCI-C5x cells, without rucaparib",101% (inactive)
same,viability,"[8]; at 0.313 µM, OCI-P5x cells, with rucaparib 20 µM, 100% = cells with rucaparib alone",84.7% (active)
same,viability,"[8]; at 0.313 µM, OCI-P5x cells, without rucaparib",93.5% (active)
same,viability,"[8]; at 1.25 µM, OCI-C5x cells, with rucaparib 10 µM, 100% = cells with rucaparib alone",117% (inactive)
same,viability,"[8]; at 1.25 µM, OCI-C5x cells, without rucaparib",111% (inactive)
same,viability,"[8]; at 1.25 µM, OCI-P5x cells, with rucaparib 20 µM, 100% = cells with rucaparib alone",79% (active)
same,viability,"[8]; at 1.25 µM, OCI-P5x cells, without rucaparib",82.1% (active)
same,viability,"[8]; at 5 µM, OCI-C5x cells, with rucaparib 10 µM, 100% = cells with rucaparib alone",108% (inactive)
same,viability,"[8]; at 5 µM, OCI-C5x cells, without rucaparib",110% (inactive)
same,viability,"[8]; at 5 µM, OCI-P5x cells, with rucaparib 20 µM, 100% = cells with rucaparib alone",80.3% (active)
same,viability,"[8]; at 5 µM, OCI-P5x cells, without rucaparib",81.4% (active)
CC(C)[C@]1(O)[C@@H](OC(=O)c2ccc[nH]2)[C@@]2(O)[C@@]3(C)C[C@]4(O)O[C@@]5([C@H](O)[C@@H](C)CC[C@]35O)[C@@]2(O)C41C,fold change,[2]; stronger effect = lower value,0.925 (inactive)
same,fold change,[2]; [10],1.12
same,cell count,[2]; [11],5510
same,cell count,[2]; [12],5960
Cc1sc2c(c1C)C(c1ccc(Cl)cc1)=NC(CC(N)=O)c1nnc(C)n1-2 (centres undefined),outcome,[6],inactive
same,outcome,[1],inactive
same,fold change,[2]; [9],0.978 (inactive)
same,fold change,[2]; [10],0.427
same,cell count,[2]; [11],5420
same,cell count,[2]; [12],5540
same,z-score,[3]; [13],0.425 (inactive)
same,z-score,[3]; [14],-3.88
CCCCCCCC/C=C\CCCCCCCC(=O)OC[C@@H](COP(O)(O)=S)OC,fold change,[2]; [9],1.15 (inactive)
same,fold change,[2]; [10],0.718
same,cell count,[2]; [11],6260
same,cell count,[2]; [12],5460
CCCCC/C=C\C/C=C\C/C=C\C/C=C\CCCC(=O)NCCS(=O)(=O)O,fold change,[2]; [9],0.96 (inactive)
same,fold change,[2]; [10],1.07
same,cell count,[2]; [11],5500
same,cell count,[2]; [12],5730
C[C@H]1[C@@H](CC(C[C@H]2O[C@@H]3O[C@]4(C)CC[C@H]5[C@H](C)CC[C@@H]([C@H]2C)[C@@]35OO4)CS(=O)(=O)c2ccc(COC(=O)N(C)C)cc2)O[C@@H]2O[C@]3(C)CC[C@H]4[C@H](C)CC[C@@H]1[C@@]24OO3 (some centres undefined),AC50,[7],0.209 µM (active)
CCCCC/C=C\C/C=C\C/C=C\C/C=C\CCCC(=O)NCCCl,fold change,[2]; [9],1.01 (inactive)
same,fold change,[2]; [10],1.15
same,cell count,[2]; [11],6340
same,cell count,[2]; [12],6270
